Results on 40 molecules are retold here after ChEMBL document CHEMBL1157539, “Thousands of chemical starting points for antimalarial lead identification” (Nature, 2010).

For the first assay, the system named is Plasmodium falciparum. The assay is described as follows: GSK_TCMDC: Inhibition of Plasmodium falciparum Dd2 in whole red blood cells, using parasite LDH activity as an index of growth. Test compounds present at 2uM. It counts as functional.
As for `CC(=O)Nc1nc(C(=O)Nc2cccc(-c3ccc(-c4nc5cccc(C)c5[nH]4)cc3)c2)cs1`, the Inhibition (commonly how much of the control response was suppressed) is recorded as 61%.

Take `O=C(Nc1ccc2c(c1)OCO2)c1cc(-c2cccnc2)nc2ccc(Cl)cc12`: the Inhibition is on record as 41%.

For `Cc1cccc2nc(-c3ccc(-c4ccc(CNCC5CCCO5)cc4)s3)[nH]c12.O=C(O)C(F)(F)F` (stereo unspecified), the Inhibition is recorded as 96%.

Consider `CC(=O)Nc1cc(C(=O)Nc2ccc(C3=NCCN3)cc2)ccc1C(=O)Nc1ccc(C2=NCCN2)cc1.Cl`, for which the Inhibition was found to be 92%.

Molecule `O=C(Nc1cccc(-c2nn3ncccc3c2-c2ccnc(Nc3cccc(-c4cnco4)c3)n2)c1)c1c(F)cccc1F` gave an Inhibition of 98%.

`CC(=O)Nc1ccc(S(=O)(=O)Nc2c(C)cc(Cc3cnc(N)nc3N)cc2C)cc1` registered an Inhibition of 0%.

Another assay relates to HepG2. As to the kind of experiment: GSK_TCMDC: Percent inhibition of human HepG2 cell line. Test compounds present at 10uM. It counts as functional.
Molecule `COc1ccc2c(=NN=C(C)c3ccccn3)cc(C)[nH]c2c1` had an Inhibition of 33%.

The molecule `Cn1nc(-c2ccc(Cl)cc2)c2cc(C(=O)NCCN3CCOCC3)sc21` showed an Inhibition of 21%.

`Cc1csc(-c2nc(NCCc3c(C)noc3C)ncc2-c2ccsc2)n1` came in with an Inhibition of 6%.

`CC(Nc1ccc2c(c1)CCC2)C(=O)Nc1cc(C(F)(F)F)ccc1N1CCOCC1` (stereo unspecified) showed an Inhibition of 0%.

The molecule `O=C(Nc1cccc(Cl)c1Cl)N[C@H]1CCN(CCCCCNC(=O)C2CC2c2ccc(Cl)c(Cl)c2)C1` (stereo partly specified) had an Inhibition of 40%.

In turn, `Cc1cc(N2CCCC2=O)ccc1-c1ccc(C(=O)N2CCC(Oc3cccc(Cl)c3)CC2)cc1` had an Inhibition of 34%.

As to `COc1ccc(C(=O)N2CCN(c3ccc([N+](=O)[O-])c(NC4CC4)c3)CC2)cc1Br`, the Inhibition is listed as 6%.

Molecule `COc1cc2nc(NCCn3nc(C)cc3C)nc(NCCc3ccccc3)c2cc1OC` had an Inhibition of 28%.

As for `Cl.Cn1c(/C=C/C(=O)NC2CCC(CCN3CCc4ccc(C#N)cc4CC3)CC2)cc2ccccc21` (stereo unspecified), the Inhibition was 15%.

The molecule `COc1ccc(CNC2Cc3ccccc3C2)cc1-c1ccc(OC)c(S(=O)(=O)NCCN2CCCC2)c1.O=C(O)C(F)(F)F` gave an Inhibition of 31%.

Turning to `COc1ccc(S(=O)(=O)NCC2CCCN(CCCCCNC(=O)/C=C/c3ccc(Cl)c(Cl)c3)C2)cc1` (stereo unspecified), the Inhibition is given as 53%.

With `Cc1onc(-c2c(F)cccc2Cl)c1C(=O)Nc1ccccc1I`, the Inhibition is 0%.

`O=C(Nc1cccc(N2CCC(NCCCn3ccnc3)CC2)c1)c1cccc(C(F)(F)F)c1`: the Inhibition was found to be 8%.

As to `CCC(CC)n1c(C)cc2c3c(N)nc(N)nc3ccc21`, the Inhibition was 61%.

The molecule `CC1Cc2ccccc2N1S(=O)(=O)c1cc(OCC(F)(F)F)ccc1OCC(F)(F)F` (stereo unspecified) yielded an Inhibition of 10%.

Molecule `Cc1ccc(F)c(OCC2CCCN(c3ccc(C(=O)NC4CC4)cn3)C2)c1` (stereo unspecified) returned an Inhibition of 3%.

Regarding `O=S(=O)(c1ccccc1C(F)(F)F)C1CC2CCC(C1)N2S(=O)(=O)c1ccc(Cl)c(C(F)(F)F)c1` (stereo unspecified), the Inhibition is 4%.

As to `Cc1cc2nc(-c3ccc(/C=C/C(=O)NCCc4ccccc4)cc3)[nH]c2cc1C`, the Inhibition stood at 3%.

The molecule `O=C(/C=C/c1ccc(Cl)c(Cl)c1)NCCCCCN1CCCC(CNS(=O)(=O)c2ccc(F)cc2)C1` (stereo unspecified) came in with an Inhibition of 56%.

In the case of `N#Cc1cccc(CN2CCCN(Cc3ccc(C(=O)Nc4ccc(Cl)cc4)cc3)CC2)c1.O=C(O)C(F)(F)F`, the Inhibition was 48%.

`CC(=O)c1sc(NC(=O)Nc2ccc(C)cc2C)nc1C` registered an Inhibition of 5%.

Consider `CC(=O)c1c(C)[nH]c(C(=O)Nc2ccc(-c3nc4ccc(C)cc4s3)cc2)c1C`, for which the Inhibition was 11%.

In the case of `O=S(=O)(c1cc(Cl)c(Cl)cc1Cl)N1CCCCC(c2ccc(C(F)(F)F)cc2)=N1`, the Inhibition is on record as 9%.

For the molecule `COc1cc(NC2=C(c3ccccc3)C(=O)c3ccccc32)ccn1`, the Inhibition is 7%.

With `Cc1ccccc1C1CCN(C2CCC(NC(=O)/C=C/c3cc(C(F)(F)F)ccc3F)CC2)CC1` (stereo unspecified), the Inhibition is on record as 56%.

Take `COc1cc2nc(N3CCC(CNC(=O)c4ccc(NC(=O)c5ccc(Cl)cc5)cc4)CC3)nc(N)c2cc1OC`: the Inhibition was 98%.

In the case of `CNC(=O)NC1CCN(Cc2c(-c3cccs3)nc3ccccc3c2C(=O)N[C@@H](C)C2CCCCC2)CC1`, the Inhibition was determined as 5%.

As for `CCCCCCN1CCN(Cc2cccc(NC(=O)c3cc4ccccc4o3)c2)CC1.O=C(O)C(F)(F)F`, the Inhibition is on record as 20%.

Molecule `O=C(Nc1ccc(Cl)c(Cl)c1)Nc1ccc2c(c1)CCNCC2.O=C(O)C(F)(F)F` registered an Inhibition of 13%.

For `COc1ccc(CCN2CC[C@H](Nc3nc(-c4ccc(F)c(F)c4)nc4ccccc34)C2)cc1S(N)(=O)=O.Cl`, the Inhibition amounted to 18%.

`CC(CN(C)C)C(=O)Nc1ccc(-c2csc(-c3nc4ccccc4[nH]3)c2)cc1` (stereo unspecified) registered an Inhibition of 28%.

In the case of `O=C(Nc1cccc(-c2ccc(-c3nc4cc(F)ccc4[nH]3)cc2)c1)c1cccnc1`, the Inhibition was 27%.

Take `N=C(N)Nc1nc(-c2cccc(NCCCCCCCCON3C(N)=NC(N)=NC34CCCCC4)c2)cs1.O=C(O)C(F)(F)F`: the Inhibition came out at 3%.

`CCOc1ccc(C2CCN(CCN3CCC(NC(=O)c4ccc(-c5ccc(C(F)(F)F)cc5)cc4)CC3)CC2)c(OCC2CC2)c1` registered an Inhibition of 13%.

`CC(=O)Nc1nc(C(=O)Nc2cccc(-c3ccc(-c4nc5cccc(C)c5[nH]4)cc3)c2)cs1` registered an Inhibition of 100%.

In the case of `O=C(Nc1ccc2c(c1)OCO2)c1cc(-c2cccnc2)nc2ccc(Cl)cc12`, the Inhibition is 9%.

Molecule `Cc1cccc2nc(-c3ccc(-c4ccc(CNCC5CCCO5)cc4)s3)[nH]c12.O=C(O)C(F)(F)F` (stereo unspecified) gave an Inhibition of 11%.

`CC(=O)Nc1cc(C(=O)Nc2ccc(C3=NCCN3)cc2)ccc1C(=O)Nc1ccc(C2=NCCN2)cc1.Cl` registered an Inhibition of 12%.

On to `O=C(Nc1cccc(-c2nn3ncccc3c2-c2ccnc(Nc3cccc(-c4cnco4)c3)n2)c1)c1c(F)cccc1F`, for which the Inhibition is 96%.

Turning to `CC(=O)Nc1ccc(S(=O)(=O)Nc2c(C)cc(Cc3cnc(N)nc3N)cc2C)cc1`, the Inhibition is recorded as 6%.
